# Results from the supplement of paper PMC3334620.
# Whole data set: some 33,000 sequences, median “E-score (-0.5 to 0.5)” near -0.036, cut for the highest 2% near 0.37. The entries come from a sample that favours the highest values as a whole.
# Target: T1, Yer064c (UniProt P40041)
# T1 sequence: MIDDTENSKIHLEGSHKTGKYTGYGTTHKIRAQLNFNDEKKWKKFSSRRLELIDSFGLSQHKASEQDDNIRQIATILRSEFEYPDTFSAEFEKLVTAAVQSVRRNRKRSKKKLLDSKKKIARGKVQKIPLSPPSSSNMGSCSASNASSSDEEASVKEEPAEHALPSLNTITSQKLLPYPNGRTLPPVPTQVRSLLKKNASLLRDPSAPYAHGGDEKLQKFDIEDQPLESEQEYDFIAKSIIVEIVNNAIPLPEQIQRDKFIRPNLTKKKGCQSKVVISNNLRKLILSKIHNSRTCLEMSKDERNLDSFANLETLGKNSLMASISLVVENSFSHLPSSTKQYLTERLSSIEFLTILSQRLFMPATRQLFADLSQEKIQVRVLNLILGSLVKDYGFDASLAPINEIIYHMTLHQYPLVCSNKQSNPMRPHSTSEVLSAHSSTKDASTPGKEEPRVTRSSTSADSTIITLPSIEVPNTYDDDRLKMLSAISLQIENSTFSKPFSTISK
# Experiment: PBM E-score (8-mer binding enrichment) (E-score (-0.5 to 0.5)); higher = stronger / more preferred TF binding
# Details: protein concentration: 200 nM; construct: GST-full length
# Procedure, shortened: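 PURExpress in vitro transcription/translation supplied GST-tagged yeast transcription factors, either full-length or DNA-binding domain. Applied at about 100-200 nM to universal all-10-mer Agilent arrays double-stranded by primer extension, the bound protein was detected with fluorescent anti-GST. E-scores, modified Wilcoxon-Mann-Whitney statistics, were given by the Universal PBM Analysis Suite to ungapped eight-base words pooled with their reverse complements after masliner normalisation.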
row,Sequence,PBM E-score
1,AGGAATCC,-0.0672
2,CCGTCATC,-0.098
3,ACGTCCGG,-0.217
4,TGACGACA,0.102
5,AAGTGACG,0.0587
6,TCAAAGCA,0.0603
7,GTGAATCA,0.48
8,CAATAGTC,0.409
9,CCTGATTA,0.344
10,AGTGGGCC,-0.307
11,ACTCAACG,0.288
12,GATTCGAA,0.207
13,ATCCAAAC,0.00765
14,ATACTCAT,0.371
15,AAGTCAGT,0.362
16,CTTTAGTC,0.416
17,ATTAGTAC,0.205
18,CTTAATCC,0.114
19,CCCGCCCC,-0.223
20,GTGAATGA,0.14
21,AATCACAC,0.39
22,GGACGACC,-0.23
23,AAGTCAGA,0.341
24,CCTCTGCA,-0.264
25,CGGAGTCA,0.477

row,Sequence,PBM E-score
1,AATCAGCC,0.355
2,ACATGACT,0.48
3,GTTACTTA,0.163
4,ATAGTAAT,0.291
5,CGTCTTAG,-0.188
6,AACTCCAA,0.0471
7,ACGACTAA,0.438
8,CATCATGG,0.0236
9,GTGATTAA,0.452
10,CAGTCATA,0.448
11,CACTCAAC,0.0472
12,AAGGCATA,-0.129
13,CTCATCGA,0.173
14,ATGGCGGG,-0.0628
15,ATTGACAC,0.0304
16,CCCCTACC,-0.124
17,ACACAGTC,0.285
18,GAGCACAA,0.0121
19,CGTACTCA,0.335
20,CAGGTTGA,0.0225
21,TACTAGGA,0.0896
22,GCTACCAA,-0.00248
23,GAGAGCCA,0.132
24,AGTGTCAT,0.0731
25,CCGGAGGC,-0.154

row,Sequence,PBM E-score
1,AGTCGTAG,0.406
2,ATGGGCTG,-0.0763
3,CATCATGA,0.294
4,AAGGAACG,-0.167
5,CACTAACC,-0.153
6,ACCGAGTA,-0.0874
7,ATCTGGCA,-0.118
8,CGCCGAAA,-0.059
9,ATTGATTC,0.301
10,ATCGGAGC,-0.0582
11,CAGTCTTA,0.278
12,CATTAATC,0.271
13,CCATAGTA,0.0975
14,AAGTCATC,0.471
15,AGTCATAA,0.476
16,CCGACAAA,-0.0238
17,CATCATCG,0.125
18,GGTCAAGA,-0.0401
19,ATAATCCC,-0.227
20,CGTCAACC,-0.225
21,AACCCATA,0.111
22,TAATCATA,0.457
23,TACATTGA,0.0284
24,ATAAGTCC,0.161
25,ATTCATAG,0.166

row,Sequence,PBM E-score
1,ATTCAATG,0.204
2,AGACTACG,0.322
3,ATGACTTA,0.475
4,AGAATCCT,-0.0297
5,CGATAGCC,-0.0746
6,AGTCGTAT,0.379
7,CCGTCCTC,-0.281
8,ATCCATTC,0.0758
9,AAGTCGCC,0.222
10,GACTCACC,0.478
11,GCTCATCA,0.184
12,TATAGTCA,0.467
13,AAGGAAGG,-0.0955
14,GAACAAGC,-0.357
15,CTTGACTA,0.435
16,ACACTCCG,-0.136
17,GGGATTAA,0.166
18,AGTGACGA,0.218
19,AAAGACTC,0.409
20,GCGGCTAC,-0.0969
21,CTGCACCC,-0.223
22,ACTCATTC,0.394
23,ATGATTAA,0.472
24,AGCCACTC,0.0575
25,ACCTGACG,-0.192

row,Sequence,PBM E-score
1,CTGAGTAA,0.204
2,AAGTCGTA,0.328
3,GATTATGC,0.112
4,AACTAGCG,-0.119
5,CTAATCAG,0.286
6,TAGTGCGA,-0.0974
7,AGATGTCG,-0.0862
8,AATACCAC,-0.172
9,TAGAAAGA,0.113
10,TATTCCAA,-0.0766
11,CTACTCAA,0.162
12,GTAAGTGA,0.131
13,AGTCGCTA,0.371
14,AATCAAAT,0.23
15,GACCGGTC,-0.369
16,CTAGAGGC,-0.0949
17,AATCATGG,0.42
18,AGCTACCA,0.0223
19,CCTGACGC,-0.133
20,CGTCACAA,-0.0973
21,AAGTCACT,0.399
22,ATTTGTCG,-0.0532
23,GAAGCGGA,-0.189
24,CAGAGTCG,0.324
25,ATTAATCC,0.256

row,Sequence,PBM E-score
1,GTACCGAC,-0.057
2,CGGCTACA,-0.00254
3,AACGGCTT,-0.309
4,ATCACCCA,0.135
5,CATCATCC,0.0788
6,CATGAATC,0.423
7,ACATGAGT,0.375
8,TCGAATCA,0.369
9,CTGTCACA,0.16
10,ATTACTCA,0.329
11,CCATAGCC,-0.0772
12,AGCGATCC,-0.315
13,CAGTAAAG,0.0694
14,ACGACTAC,0.415
15,GACTACTC,0.427
16,ATACTAAT,0.174
17,AACGTAAT,0.023
18,ATTCGCGA,0.122
19,ACTGTTGC,-0.0887
20,GAGTCGCC,0.439
21,AATGGCAC,-0.231
22,CAGAACTG,0.139
23,AAGTCATT,0.454
24,AAGTCAAA,0.288
25,CTCGATTA,0.186

row,Sequence,PBM E-score
1,CGAGTCTC,0.307
2,CGCGTTCA,0.0376
3,AAGACTAC,0.413
4,TGCGTAAA,0.026
5,AATGAGAC,0.257
6,CCTAAGTC,0.276
7,ATCGAGTA,0.138
8,CCCGGACG,-0.193
9,AGTCATTG,0.475
10,TAATCCGA,0.205
11,ACGCGAGC,-0.0659
12,GAATGCTA,-0.277
13,AAATCAGC,0.227
14,AAGCACCG,-0.164
15,ATGCCAGA,-0.0495
16,GATGAACC,0.0652
17,AAAGACAT,-0.156
18,AAAGTCAG,0.323
19,AGAGTCCG,0.212
20,AAGAATCA,0.392
21,AATCAGTA,0.234
22,ACCAGACT,0.0775
